{"source": "ChEMBL document CHEMBL4513216", "about": "“Probing the Open Global Health Chemical Diversity Library for Multistage-Active Starting Points for Next-Generation Antimalarials” (ACS Infect Dis, 2020)", "note": "Hit rate of the full screen: of about 69,000 compounds, about 8,600 (12%) showed an effect of 50% or more. The list comes from a sample in which strong results are over-represented; it also holds similar structures and randomly drawn compounds."}
{"system": "Plasmodium berghei", "assay": "Screen against P. berghei liver stage (PbLuc), transformed with Luciferase, at 10uM", "type": "functional, HepG2", "settings": "tested at 10 uM", "units": {"INHIBITION": "%"}}
{"smiles": "CC(C)C(=O)NS(=O)(=O)c1ccc(F)c(C(F)(F)F)c1", "INHIBITION": 0.825}
{"smiles": "COCC(=O)N1CCC(c2noc3nc(C)cc(C(F)(F)F)c23)CC1", "INHIBITION": 15.4}
{"smiles": "CCc1ccsc1C(=O)N1CCN(CC(N)=O)CC1", "INHIBITION": -53.5}
{"smiles": "COc1cccc(OCC2CCCN(Cc3ncc[nH]3)C2)c1", "note": "(stereo not drawn)", "INHIBITION": 22.6}
{"smiles": "Cc1cc(CN2C[C@@H]3CCCO[C@@H]3[C@H](NS(C)(=O)=O)C2)no1", "INHIBITION": -13}
{"smiles": "c1cc(C2CCCN2CC2CCCCC2)n[nH]1", "note": "(stereo not drawn)", "INHIBITION": -12.3}
{"smiles": "Cc1ccsc1C(CNC(=O)c1cc(=O)[nH]c(=O)[nH]1)N(C)C", "note": "(stereo not drawn)", "INHIBITION": -27.5}
{"smiles": "Cc1ccc(CN2CC[C@H]3CO[C@H](CN(C)C)[C@H]3C2)o1", "INHIBITION": 53.9}
{"smiles": "CC(C)N1C[C@@H]2CN(C(=O)NCc3ccccc3)CCC[C@]2(C(=O)O)C1", "INHIBITION": 34.6}
{"smiles": "Cc1cc(C)nc(N2CCC(C(=O)Nc3ncc[nH]3)CC2)n1", "INHIBITION": 47.9}
{"smiles": "COc1ccccc1CN(C)C(=O)CN1C(=O)OC[C@@H]1c1ccccc1", "INHIBITION": 28.5}
{"smiles": "Cc1nc(N2CCN(C(=O)CC3CCCC3)CC2)c2cnn(C)c2n1", "INHIBITION": 0.0944}
{"smiles": "COc1cccc(C(=O)NCCCN2CCc3ccccc3C2)c1OC", "INHIBITION": 25.3}
{"smiles": "Nc1nccc(NCc2cc3n(n2)CCCN(C(=O)C2CCC2)C3)n1", "INHIBITION": 28.5}
{"smiles": "Cc1ccsc1C(=O)N1CCCC(c2[nH]ncc2S(C)(=O)=O)C1", "note": "(stereo not drawn)", "INHIBITION": 17.4}
{"smiles": "CCOCC1CN(C(=O)Cc2ccccn2)Cc2cn(CC)nc21", "note": "(stereo not drawn)", "INHIBITION": 31.4}
{"smiles": "O=C1NC2(Cc3ccccc31)CN(CC1CCNC1)C2", "note": "(stereo not drawn)", "INHIBITION": 46.6}
{"smiles": "CC(C)C(NC(=O)NCc1cccnc1N(C)C)c1cccs1", "note": "(stereo not drawn)", "INHIBITION": 17.5}
{"smiles": "N#CCCn1nc(C(F)(F)F)c2c1CCC2", "INHIBITION": 57.5}
{"smiles": "CCN(CC1CCCN(CCc2cccc(OC)c2)C1)C(=O)CN(C)C", "note": "(stereo not drawn)", "INHIBITION": 16}
{"smiles": "CNS(=O)(=O)CCCN1CCN(C(C#N)c2ccccc2)CC1", "note": "(stereo not drawn)", "INHIBITION": 47.3}
{"smiles": "Cc1cc(N2CCC(NCCOc3ccccc3)CC2)nc(C)n1", "INHIBITION": 9.72}
{"smiles": "Cn1cnnc1S(=O)(=O)C1CCN(C(=O)c2cccs2)CC1", "INHIBITION": 41.8}
{"smiles": "Cc1ncsc1CNCC(C)c1nc2ccccc2o1", "note": "(stereo not drawn)", "INHIBITION": 50}
{"smiles": "CC(C)CN1CCc2c(CN(C)Cc3ccco3)cncc2C1", "INHIBITION": -15.2}
{"smiles": "CCC(C(=O)NC)N(c1cccc(C)c1)S(C)(=O)=O", "note": "(stereo not drawn)", "INHIBITION": 0.547}
{"smiles": "Cc1cc(CN2CCN(C(=O)NC(C)c3cccs3)CC2)on1", "note": "(stereo not drawn)", "INHIBITION": 38.9}
{"smiles": "CC(C)n1cc(C(=O)NCC(CO)Cc2cccs2)cn1", "note": "(stereo not drawn)", "INHIBITION": 5.78}
{"smiles": "COc1cccc(-n2cc3[nH]c(=O)[nH]n3c2=O)c1", "INHIBITION": 3.68}
{"smiles": "NC(=O)C1CCN(c2nccc(-c3c[nH]nc3C3CCCCC3)n2)CC1", "INHIBITION": 57.5}
{"smiles": "CCC(CC)NCC(C)Oc1cccnc1", "note": "(stereo not drawn)", "INHIBITION": 54.6}
{"smiles": "CC/N=c1\\nc(NCC)nc2n1C(O)(Nc1cccc(Cl)c1Cl)CS2", "note": "(stereo not drawn)", "INHIBITION": 28.6}
{"smiles": "CC(=O)N1CCOC(c2nc(N(C)C)ncc2-c2cccc(F)c2)C1", "note": "(stereo not drawn)", "INHIBITION": 9.93}
{"smiles": "Cc1ccccc1-c1csc2c(=O)[nH]c(N3CCCC(C(=O)O)C3)nc12", "note": "(stereo not drawn)", "INHIBITION": 52.5}
{"smiles": "CCc1ccccc1Nc1noc2c1CN(C(=O)CCOC)CC2", "INHIBITION": -5.71}
{"smiles": "CN(C)C(=O)[C@@]12CCO[C@@H]1CCN(Cc1ccc3c(c1)OCO3)C2", "INHIBITION": 76.2}
{"smiles": "Cc1ccc(CCC(=O)N2CCOCC2)cc1Cl", "INHIBITION": -18}
{"smiles": "O=C(NCc1nnc2ccccn12)N1CCc2sccc2C1", "INHIBITION": -27.6}
{"smiles": "O=C(O)c1cnc(N2CCC(O)CC2)nc1COc1ccc(F)cc1", "INHIBITION": 46.1}
{"smiles": "Cc1cc(NC(=O)N2CCCC2C(=O)NC2CC2)c2ncccc2c1", "note": "(stereo not drawn)", "INHIBITION": 22.6}
{"smiles": "CCCc1nc(CNC(C)Cn2cccn2)cs1", "note": "(stereo not drawn)", "INHIBITION": -31.5}
{"smiles": "CC(C)Nc1ncnc2c1CCN(C(=O)[C@H]1CCCO1)CC2", "INHIBITION": -12.2}
{"smiles": "Cn1cccc1C(=O)NC[C@H]1C[C@@H]2CN(C(=O)c3ccno3)C[C@H]2O1", "INHIBITION": 42.3}
{"smiles": "CC(CNC(=O)NCCCc1cc(N)n(-c2ccccc2)n1)N(C)C", "note": "(stereo not drawn)", "INHIBITION": 30.3}
{"smiles": "Cc1nc(CN2CCO[C@H]3[C@@H](OCc4ccccn4)CC[C@@H]32)cs1", "INHIBITION": 40.4}
{"smiles": "O=C(CCCn1cncn1)NC1(c2ccccc2)CCC1", "INHIBITION": -21.5}
{"smiles": "COCCN1CCOCC2(C1)CN(C(=O)c1conc1C)CCO2", "note": "(stereo not drawn)", "INHIBITION": 53.4}
{"smiles": "COCCn1c2c(ccc1=O)CC(NS(C)(=O)=O)CC2", "note": "(stereo not drawn)", "INHIBITION": 58.6}
{"smiles": "Cc1nc2n(n1)CC(NCCC(=O)Nc1cc(C)on1)CC2", "note": "(stereo not drawn)", "INHIBITION": -3.2}
{"smiles": "COCCCNC(=O)c1cc(C(C)C)nc(N2CCCCCC2)n1", "INHIBITION": 37.5}
{"smiles": "Cc1cc2nc(SCC(=O)N3CCCC3)n(C)c(=O)c2[nH]1", "INHIBITION": 19.3}
{"smiles": "Cn1cc(-c2nnn3c2COC(CNCc2ccncc2)C3)cn1", "note": "(stereo not drawn)", "INHIBITION": 39.3}
{"smiles": "CN1CCOC(C)(C(=O)N2CCSCC2)C1", "note": "(stereo not drawn)", "INHIBITION": 18.3}
